Pol kappa inh = qHTS for Inhibitors of Polymerase Kappa | DNA polymerase kappa (Homo sapiens), Q9UBT6 | purified Pol kappa, fluorescent DNA synthesis assay, 10 min | Potency, µM (doses to about 107 µM), without a hit: top-dose activity, negative = inhibition, hits mostly inhibitors | hit rate 0.53% among 400,000 | AID 588579, 2011; also: potency is read from the fitted curve at half-maximal effect; % is scaled to controls: 0 for no effect and ±100 for the full control effect
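50 nM final substrate added after 15 min RT preincubation of 10 nM Pol kappa with compound; fluorescence read at 0 and 10 min.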
WRN inhibitor = qHTS for Inhibitors of WRN Helicase; Bifunctional 3'-5' exonuclease/ATP-dependent helicase WRN (Homo sapiens), Q14191; WRN helicase unwinding, fluorescent forked duplex, kinetic; Potency, µM (highest dose often 114 µM), inactives show at the top dose activity change, negative = inhibition, hits mostly inhibitors; hit rate 0.46% among 360,000; AID 651768, 2012; also: potency is read from the fitted curve at half-maximal effect; % is scaled to controls: 0 for no effect and ±100 for the full control effect; nearly all actives have a fitted effect of over 55% in size
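WRN at 20 nM final was preincubated with compound for 15 min at room temperature; reaction started with 100 nM forked duplex oligonucleotide carrying fluorophore and quencher plus 2 mM ATP (final). Unwinding followed kinetically by red fluorescence (ex 525/em 598 nm).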
Pol iota inh = qHTS for Inhibitors of Polymerase Iota. DNA polymerase iota (Homo sapiens), Q9UNA4. Pol iota fluorescent replication assay, 10 min. Potency, µM (series often up to 115 µM), for inactives: at the top dose activity, negative = inhibition, actives largely listed as inhibitors. hit rate 1% among 390,000. AID 588590, 2011; also: potency is read from the fitted curve at half-maximal effect
Target sequence (Q9UNA4 whole entry, looked up): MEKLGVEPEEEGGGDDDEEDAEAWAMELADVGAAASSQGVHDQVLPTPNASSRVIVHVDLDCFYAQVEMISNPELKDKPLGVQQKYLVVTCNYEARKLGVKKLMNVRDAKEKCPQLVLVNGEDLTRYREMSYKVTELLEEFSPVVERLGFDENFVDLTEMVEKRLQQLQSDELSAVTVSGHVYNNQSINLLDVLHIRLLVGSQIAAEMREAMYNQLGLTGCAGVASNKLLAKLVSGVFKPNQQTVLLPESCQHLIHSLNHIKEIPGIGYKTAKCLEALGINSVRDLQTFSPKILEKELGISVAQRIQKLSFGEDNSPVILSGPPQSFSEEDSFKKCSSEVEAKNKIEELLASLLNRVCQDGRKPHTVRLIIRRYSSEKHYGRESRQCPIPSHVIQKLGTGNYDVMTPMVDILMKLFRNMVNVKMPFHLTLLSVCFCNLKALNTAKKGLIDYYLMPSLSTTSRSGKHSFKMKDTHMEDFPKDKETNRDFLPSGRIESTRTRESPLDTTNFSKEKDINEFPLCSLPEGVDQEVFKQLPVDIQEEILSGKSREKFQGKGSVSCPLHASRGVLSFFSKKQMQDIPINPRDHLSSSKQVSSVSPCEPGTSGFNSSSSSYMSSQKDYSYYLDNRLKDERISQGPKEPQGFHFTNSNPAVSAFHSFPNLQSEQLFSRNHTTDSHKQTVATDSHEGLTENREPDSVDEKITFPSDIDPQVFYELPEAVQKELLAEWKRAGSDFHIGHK
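Fluorescent replication assay read twice, at 0 min and 10 min after adding 50 nM (final) substrate. Enzyme (10 nM) and compounds were first incubated 15 min at room temperature; enzyme-free buffer wells were negative controls.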
Pol eta inh = qHTS for Inhibitors of Polymerase Eta; hit rate 1.2% among 390,000; DNA polymerase eta (Homo sapiens), Q9Y253; recombinant Pol eta, fluorescent DNA replication assay; AID 588591, 2011; Potency, µM (top dose mostly 114 µM), for inactives: at the top dose activity change, negative = inhibition, actives largely listed as inhibitors; also: potency is read from the fitted curve at half-maximal effect; % is scaled to controls: 0 for no effect and ±100 for the full control effect
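Fluorescent replication assay: 50 nM final substrate added after a 15 min room-temperature compound preincubation with 10 nM enzyme. Signal taken at 0 min and again at 10 min.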
PI5P4K alpha inh = qHTS for Inhibitors of phosphatidylinositol 5-phosphate 4-kinase (PI5P4K); Phosphatidylinositol 5-phosphate 4-kinase type-2 alpha (Homo sapiens), P48426; PI5P4Kalpha enzyme, ADP-Glo luminescence, 60 min; stronger effect = lower value; max response, %; hit rate 1.2% among 330,000; active = max response of -50% or lower; inconclusive = between -30% and -50%; inactive = -30% or higher; also: value at the top dose of about 77 µM; % is scaled to controls: 0 for no effect and ±100 for the full control effect
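Quantitative HTS of the MLSMR library against PI5P4Kalpha with substrate. ATP added last at 5 microM final; room temperature, 60 minutes. Remaining ATP depleted, ADP converted and read as luminescence.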
Pol beta inh = qHTS Assay for Inhibitors of DNA Polymerase Beta | P06746 | Pol beta primer extension/strand displacement, fluorescence kinetic | Potency, µM (top dose mostly 114 µM), without a hit: at the highest dose activity change, negative = inhibition, usual class: inhibitors | hit rate 1.3% among 340,000; also: potency is read from the fitted curve at half-maximal effect; % is scaled to controls: 0 for no effect and ±100 for the full control effect
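Curves were derived by four-parameter Hill fits of normalized qHTS data. The kinetic fluorescent primer-extension read was taken at 0 and 10 min after 50 nM substrate, following a 15 min room-temperature preincubation of 10 nM enzyme with compounds.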
Active calls of the source: *; [ ] = dose if it differs, or a comment. A selection: hits, their analogues and other compounds. The true share with any hit is near 2.8%. Unless noted, calls follow the shape of the dose curve; as a rule, active = well fitted curve in the direction sought with a large enough effect; inconclusive = small, poorly fitted or top-dose-only effect, or another doubt; inactive = no such curve, though single readings can be large; an effect the other way counts as inactive or inconclusive.

`CCOc1ccc(S(=O)(=O)N(CC(=O)NCc2cccnc2)c2ccc(F)cc2)cc1` gave Pol kappa inh -6.0%, WRN inhibitor -0.9%, Pol iota inh 17.1%, Pol eta inh 0.0%, PI5P4K alpha inh 0.5 and Pol beta inh 5.3%.
For CCCn1nnc(NC(=S)NC(=O)/C=C/c2ccco2)n1 the results were Pol kappa inh 50.1µM*, WRN inhibitor inconclusive, Pol iota inh inconclusive, Pol eta inh inconclusive, PI5P4K alpha inh -63.4* and Pol beta inh inconclusive.
For Cc1[nH]n(-c2ccccc2)c(=O)c1C(C[N+](=O)[O-])c1ccc(F)cc1 (stereo not drawn) the results were Pol kappa inh -5.6%, WRN inhibitor inconclusive, Pol iota inh 2.24µM*, Pol eta inh -20.0%, PI5P4K alpha inh -6.4 and Pol beta inh 0.5%.
Screening Cc1ccc(CSCCC(=O)NCc2ccc(F)cc2Cl)cc1 returned Pol kappa inh -12.9%[60.1 µM], Pol iota inh -24.0%, Pol eta inh -12.9% and Pol beta inh 13.6%.
CCOC(=O)C1=C(C)N(CCCC(=O)O)C(=O)NC1c1ccccc1OS(=O)(=O)c1ccc(C)cc1 (stereo not drawn) was read as Pol kappa inh -5.7%, WRN inhibitor 1.5%, Pol iota inh 11.0%, Pol eta inh 8.2%, PI5P4K alpha inh -85.2* and Pol beta inh 7.3%.
For COC(=O)c1ccccc1NC(=O)c1cc2nc(-c3ccc(OC)cc3)cc(C(F)(F)F)n2n1 the results were Pol kappa inh -9.3%, Pol iota inh -2.4%, Pol eta inh 0.4% and Pol beta inh 40.0%.
`CN1C(=O)c2ccccc2N(C)C1c1ccc2c(c1)OCO2` (stereo not drawn) gave Pol kappa inh -18.8%, WRN inhibitor -6.0%, Pol iota inh 2.0%, Pol eta inh -5.7%, PI5P4K alpha inh 3.9 and Pol beta inh -14.3%.
For O=C(Nc1nnc2n1CCS2)c1cc(C(F)(F)F)cc(C(F)(F)F)c1 the results were Pol kappa inh -2.0%[60.1 µM], Pol iota inh 17.9%, Pol eta inh -7.0% and Pol beta inh 25.8%.
For Cc1cc(Br)cn2c(Cc3ccccc3)c(-c3ccco3)nc12 the results were WRN inhibitor -15.1% and PI5P4K alpha inh -19.9.
For Cc1ccc(C(=O)OCc2nnc(-c3ccccc3)o2)s1 the results were Pol kappa inh 3.3%, WRN inhibitor 1.2%, Pol iota inh 51.3%, Pol eta inh -8.5% and PI5P4K alpha inh -0.4.
For COc1cc(/C=N/NC(=O)c2sc(N)c(C#N)c2C)ccc1O the results were Pol kappa inh inconclusive, WRN inhibitor inconclusive, Pol iota inh inconclusive, Pol eta inh -6.3%, PI5P4K alpha inh -83.8* and Pol beta inh -18.6%.
Screening COc1cc2c(cc1OC)-c1cc3ccc4c(c3c[n+]1CC2)OCO4 returned Pol kappa inh -21.0%, WRN inhibitor 7.5%[11.6 µM], Pol iota inh 14.1µM*, Pol eta inh inconclusive, PI5P4K alpha inh -2.6 and Pol beta inh 39.8µM*.
O=C(c1cc2ccccc2cc1O)N1CCN(c2ccc([N+](=O)[O-])cc2)CC1 was read as Pol kappa inh -26.7%, WRN inhibitor 7.3%[11.6 µM], Pol iota inh 89.1µM*, Pol eta inh -10.3% and PI5P4K alpha inh -2.8.
For C/C(=C1/SC(=S)N(CCC(=O)O)C1=O)c1ccc(O)cc1 the results were Pol kappa inh inconclusive, WRN inhibitor inconclusive, Pol iota inh inconclusive, Pol eta inh -3.5%, PI5P4K alpha inh -24.2 and Pol beta inh 12.7%.
Screening CCOc1ccc(C(=O)Nc2ccc(N3CCN(C(=O)c4ccco4)CC3)cc2)cc1Br returned Pol kappa inh -9.1%, WRN inhibitor inconclusive, Pol iota inh 25.1µM*, Pol eta inh inconclusive and PI5P4K alpha inh 3.0.
`Cc1oc2ccc(OCc3cccc(Cl)c3)cc2c1C(=O)O` gave Pol kappa inh -12.5%[60.1 µM], WRN inhibitor 4.3%, Pol iota inh 2.0%, Pol eta inh -1.7%, PI5P4K alpha inh inconclusive and Pol beta inh 22.6%.
Screening CCOc1ccc(/C=C2\SC(=S)N(N3C(=O)C4CC4C3=O)C2=O)cc1 (stereo not drawn) returned Pol kappa inh -12.1%, WRN inhibitor -0.1%[57.1 µM], Pol iota inh 23.8%, Pol eta inh -15.0%, PI5P4K alpha inh -6.0 and Pol beta inh 0.2%.
O=C(COC(=O)c1ccc(S(=O)(=O)NCc2ccco2)cc1)NCC1CCCCC1 was read as Pol kappa inh -30.9%, WRN inhibitor inconclusive, Pol iota inh inconclusive, Pol eta inh inconclusive and Pol beta inh 35.5µM*.
For Cc1ccc(Cn2c(C)c(CNC(C)c3ccccc3)c(C(=O)O)c2C)cc1 (stereo not drawn) the results were Pol kappa inh -6.8%, Pol iota inh -6.8%, Pol eta inh -6.4% and Pol beta inh -5.8%.
For CCc1ccc(-n2c(SCC(=O)N3Cc4ccccc4CC3C(=O)O)nnc2-c2ccncc2)cc1 (stereo not drawn) the results were Pol kappa inh -8.0%, WRN inhibitor -7.1%[11.6 µM], Pol iota inh 33.4%, Pol eta inh 22.4µM*, PI5P4K alpha inh -9.1 and Pol beta inh 2.9%.
`CS(=O)(=O)N(CC(=O)NCc1ccco1)c1ccc(OCc2ccccc2)cc1` gave Pol kappa inh -13.5%, WRN inhibitor -8.6%, Pol iota inh inconclusive, Pol eta inh -13.4%, PI5P4K alpha inh 1.0 and Pol beta inh 15.8µM*.
For S=C(NCCc1ccccc1)N1CCN(C(c2ccccc2)c2ccccc2)CC1 the results were Pol kappa inh -2.8%, WRN inhibitor -26.5%, Pol iota inh -5.6%, Pol eta inh -8.8%, PI5P4K alpha inh 4.8 and Pol beta inh 89.1µM*.
For CCn1c(=N)c(C(=O)NC2CCCCC2)cc2c(=O)n3cc(C)ccc3nc21 the results were Pol kappa inh -1.5%, Pol iota inh 4.8%, Pol eta inh -11.1% and Pol beta inh 2.0%.
For Cc1ccc(CNc2ncnc3nc[nH]c23)cc1 the results were Pol kappa inh 15.9% and Pol iota inh 16.1%.
Cc1cccc(Nc2nc(N)c(C#N)c(CC#N)c2C#N)c1 was read as Pol kappa inh -2.7%, WRN inhibitor 0.2%, Pol iota inh 106.5%, Pol eta inh -12.7%, PI5P4K alpha inh -53.9* and Pol beta inh 29.6%.
Screening C#CCN1C(=O)S/C(=C/C=C/c2ccc(N(C)C)cc2)C1=O returned Pol kappa inh -18.7%, WRN inhibitor 35.5µM*, Pol iota inh 79.4µM*, Pol eta inh -18.6%, PI5P4K alpha inh -6.1 and Pol beta inh 1.5%.
For CSc1ccc(CCNC(=O)CSc2ccsc2[N+](=O)[O-])cc1 the results were Pol kappa inh inconclusive, WRN inhibitor -31.7%, Pol iota inh inconclusive, Pol eta inh inconclusive, PI5P4K alpha inh -50.6* and Pol beta inh 3.0%.
